# The list is not random: actives were taken first. Their share in the collection is about 1.7%.
# p97 inhibitor: inhibitors of human p97 ATPase, primary screen, biochemical; Transitional endoplasmic reticulum ATPase (Homo sapiens), P55072; recombinant p97 ATPase, Kinase-Glo ATP luminescence, 3 h; inhibition, % at 8 µM; 220,000 compounds, 0.42% hits; AID 1481, 2009; in the data active means inhibition above about 15%
# Target sequence (P55072 whole entry, looked up): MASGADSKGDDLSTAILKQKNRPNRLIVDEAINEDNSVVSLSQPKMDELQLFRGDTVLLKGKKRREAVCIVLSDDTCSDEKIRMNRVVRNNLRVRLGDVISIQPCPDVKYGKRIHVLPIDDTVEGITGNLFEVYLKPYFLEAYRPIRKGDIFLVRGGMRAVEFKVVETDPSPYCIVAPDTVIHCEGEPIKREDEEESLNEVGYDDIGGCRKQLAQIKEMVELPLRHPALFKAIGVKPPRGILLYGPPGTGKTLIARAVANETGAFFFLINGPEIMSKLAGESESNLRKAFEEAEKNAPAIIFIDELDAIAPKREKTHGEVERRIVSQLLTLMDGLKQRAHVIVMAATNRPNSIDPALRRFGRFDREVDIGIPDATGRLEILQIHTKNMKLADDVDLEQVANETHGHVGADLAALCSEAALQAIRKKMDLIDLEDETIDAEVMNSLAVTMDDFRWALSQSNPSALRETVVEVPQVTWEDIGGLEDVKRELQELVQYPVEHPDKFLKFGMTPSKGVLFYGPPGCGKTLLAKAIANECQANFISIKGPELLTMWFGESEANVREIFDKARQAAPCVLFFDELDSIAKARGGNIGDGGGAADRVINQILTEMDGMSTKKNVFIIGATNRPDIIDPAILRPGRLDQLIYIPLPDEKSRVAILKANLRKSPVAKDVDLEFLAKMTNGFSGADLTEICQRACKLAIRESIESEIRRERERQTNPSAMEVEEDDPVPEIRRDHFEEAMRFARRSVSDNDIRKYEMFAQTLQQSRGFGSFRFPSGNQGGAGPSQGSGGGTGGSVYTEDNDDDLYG
# LYPLA1 inh: LYPLA1 inhibitors, primary screen, counter-screen for PME1 inhibitor project, biochemical, fluorescence polarization, FP-Rh probe ABPP; Acyl-protein thioesterase 1 (Homo sapiens), O75608; recombinant LYPLA1; inhibition, % at 5.9 µM; 320,000 compounds, 0.16% hits; AID 2174, 2009;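 active means inhibition above the mean of all tested compounds plus 3 SD, set per campaign, cut at about 14% in these data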;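 further: inhibitors block serine hydrolase probe labeling of LYPLA1 so polarization falls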
# Hck-Nef inh: inhibitors of Nef-activated human Hck kinase, primary screen, biochemical, Z-Lyte FRET, 384-well, Hck-YEEI. inhibition, % at 20 µM. AID 463187, 2010. 220,000 compounds, 0.68% hits. Recombinant Hck-YEEI plus Nef, Z-Lyte FRET kinase assay;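 active means Hck-Nef kinase inhibition above about 50%, limit read from the data; inactive means inhibition below that limit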
# PREPL inhibitor: PREPL enzyme inhibitors, primary screen, biochemical, fluorescence polarization. Prolyl endopeptidase-like (Homo sapiens), Q4J6C6. recombinant PREPL, fluorescence polarization activity-based probe. inhibition, % at 5.96 µM. 320,000 compounds, 0.68% hits. AID 2751, 2010; in the data active means inhibition above about 43%
# LYPLA2 inh: LYPLA2 inhibitors, primary screen, counter-screen for PME1 inhibitor project, biochemical, fluorescence polarization, FP-Rh probe ABPP; recombinant LYPLA2; inhibition, % at 5.9 µM; 320,000 compounds, 0.38% hits; AID 2177, 2009;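 active means inhibition above the screen-wide mean plus 3 SD, limit set per campaign, cut at about 26% in these data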
# Rin1-Abl PPI inh: inhibitors of Rin1-Abl protein binding, primary screen, biochemical, TR-FRET | 360,000 compounds, 0.4% hits | AID 588664, 2011 | Tyrosine-protein kinase ABL1 (Homo sapiens) + Ras and Rab interactor 1 (Homo sapiens), … | inhibition, % at 7.35 µM; in the data active means inhibition above about 5%, passing the limit was not always enough
# Numbers stand for hits; . = inactive; / = not tested or not shown; + = active, no number.
SMILES,p97 inhibitor,LYPLA1 inh,Hck-Nef inh,PREPL inhibitor,LYPLA2 inh,Rin1-Abl PPI inh
CC(CSc1nnnn1-c1ccccc1)Cn1c(N2CCCC2)nc2c1c(=O)[nH]c(=O)n2C (stereo not given),.,.,.,46,.,.
CN(C)CCCNC(=S)NCCNc1nc2cc3c(cc2cc1C#N)OCO3,.,.,51,.,.,.
CC1CCN(C(=O)CCc2ccc(Oc3cc([N+](=O)[O-])cc([N+](=O)[O-])c3)cc2)CC1,.,.,.,.,37,.
CSCCC(NC(=O)c1ccco1)C(=O)NNC(=O)c1n[nH]c(=O)c2ccccc12 (stereo not given),/,/,/,.,/,.
COCCCNC(=O)c1cc2c(=O)n3cc(C)ccc3nc2nc1NCC1CCCO1 (stereo not given),.,.,193,.,.,/
Cc1cccc(Oc2cc(N)cc([N+](=O)[O-])c2)c1,.,.,.,.,31,.
Cc1ccc2nc(=O)c(NNc3ccccc3)cnc2c1,.,.,94,.,.,.
COC(=O)c1c(NC(=O)CS(=O)(=O)c2ccccc2)sc(C)c1C,/,.,/,.,.,.
S=C(Nc1ccc(Nc2ccccc2)cc1)Nc1ccccn1,.,.,94,.,.,.
COc1cc(OC)c(OC)cc1/C=N/Nc1ncnc2c1[nH]c1ccccc12,.,.,53,.,.,.
C=CCNC(=O)c1cc2c(=O)n3cc(C)ccc3nc2nc1NCC1CCCO1 (stereo not given),.,.,179,.,.,/
Cc1ccc(C)c(OCC(=O)N(Cc2ccccc2)c2c(N)n(Cc3ccccc3)c(=O)[nH]c2=O)c1,/,/,/,/,/,.
COCCN1C=C(C(=O)OC)C(c2cc(Br)c(OC)c(OC)c2)C(C(=O)OC)=C1,.,.,68,.,.,.
COc1ccccc1N(CC(=O)Nc1ccc(Br)cc1F)S(=O)(=O)c1cccs1,/,/,/,/,/,.
COC(=O)c1ccc(NC(=O)C(=O)N2CCN(C(=S)Nc3cccc(OC)c3)CC2)cc1,.,.,.,.,56,.
COCCCNC(=O)c1c(N)n(-c2cccc(S(N)(=O)=O)c2)c2nc3ccccc3nc12,.,.,64,.,.,.
CC1CCCC(NC(=O)COC(=O)c2cc(=O)[nH]c3ccccc23)C1C (stereo not given),/,/,/,.,/,.
O=C(O)C1CCN(C(=O)COc2ccc3c(c2)oc(=O)c2ccccc23)CC1,/,.,/,.,.,.
O=C(O)c1ccc2c(c1)[C@@H]1C=CC[C@@H]1[C@H](c1ccccn1)N2,.,.,.,.,.,21
CCCOc1c(Br)cc(C2C3=C(CCCC3=O)N(C)C3=C2C(=O)CCC3)cc1OC,.,.,54,.,.,.
Cc1ccc2nc(-c3ccccc3)c(-c3ccccc3)nc2c1,.,.,.,.,.,.
Cc1onc(-c2c(Cl)cccc2Cl)c1C(=O)O/N=C(\C#N)c1ccccc1,15,.,.,.,.,.
CCc1c(C)c2cc(Cl)c(O)c(CN(CC)CC)c2oc1=O,.,.,115,.,.,.
CCN(C(=O)CSc1nnc(-c2ccc(F)cc2)n1C)C1CCS(=O)(=O)C1 (stereo not given),/,/,/,.,/,.
O=C(O)C1Nc2ccc(Br)cc2C2C=CCC12 (stereo not given),/,.,/,.,.,6.2
SMILES,p97 inhibitor,LYPLA1 inh,Hck-Nef inh,PREPL inhibitor,LYPLA2 inh,Rin1-Abl PPI inh
CCCCOc1ccc(C(=O)NCC(=O)NCC(c2ccc(OC)cc2)N2CCCC2)cc1 (stereo not given),/,.,/,.,.,.
O=c1c(-c2ccc(Cl)cc2)coc2c(CN3CCOCC3)c(O)ccc12,.,.,.,.,.,.
O=C1NC(=S)S/C1=C\c1ccc(SCc2ccco2)o1,53,.,85,.,.,12
O=C(CCCCC(=O)NCCCc1ccccc1)NCCCc1ccccc1,/,.,/,.,.,.
CNC(=O)C1CC(=O)N(c2ccc(OCC(=O)Nc3ccc(F)cc3)cc2)C1 (stereo not given),/,/,/,/,/,.
O=C(CSc1nc2nc(-c3cccs3)cc(C(F)(F)F)c2c(=O)[nH]1)Nc1ccc(F)c(F)c1,.,.,54,.,.,.
CSCCC(NS(=O)(=O)c1ccccc1)C(=O)OC(C)C(=O)Nc1ccc(Cl)cn1 (stereo not given),/,.,/,.,.,.
COc1ccc(N2CCN(c3nc4c(c(=O)[nH]c(=O)n4C)n3Cc3cccc(C)c3)CC2)cc1,.,.,.,51,.,.
Cc1cc(=O)n(-c2ccc(O)cc2)[nH]1,21,.,.,.,.,.
O=C(OC1CCCCC1)c1ccc2c(c1)C1C=CCC1C(C(=O)O)N2 (stereo not given),.,/,77,/,/,/
CCc1cc(C(=O)N(C)CC(=O)N(CC(C)C)c2c(N)n(CC(C)C)c(=O)[nH]c2=O)sc1C,/,.,/,.,.,.
O=C(COC(=O)c1ccc(Cl)nc1)Nc1nnc(-c2ccccc2)o1,/,.,/,.,.,.
Cc1ccccc1CC1(CO)CCCN(C(=O)c2ccoc2)C1 (stereo not given),/,/,/,/,/,.
CC(C)(C)OC(=O)NCCCC1=CC2=CC(=O)C(C)(OC(=O)c3ccc(Cl)nc3)C(=O)C2=CO1 (stereo not given),/,18,/,.,.,/
O=C1NC[C@H](c2ccccc2)N(CCC23CC4CC(CC(C4)C2)C3)C1=O,/,.,/,.,.,.
O=C(NCc1ccccc1)C1Cc2c(-c3cccc(F)c3)ccnc2O1 (stereo not given),/,/,/,/,/,.
O=C1N/C(=C\c2ccc(O)cc2)C(O)=C1C=NCc1ccccc1,.,.,69,.,.,.
Cc1ccc(-n2c(=O)c(C#N)cc3c(=O)n4ccccc4nc32)cc1,.,.,94,.,.,.
CSc1ncnc2c1ncn2CCCN1CCN(c2ncccn2)CC1,/,/,/,/,/,.
Cc1ccc(NC(=O)Cn2c([N+](=O)[O-])cnc2C)cc1,.,.,.,.,.,.
COC(=O)c1cc2c(=O)n3ccccc3nc2n(C(C)C)c1=N,.,/,+,/,/,/
O=C(O)C1Nc2c(O)cccc2C2C=CCC12 (stereo not given),23,.,.,.,.,20
COc1ccc(NC(=O)Nc2ccc3c(c2)C(=O)N([C@@H](C)CO)C[C@@H](C)[C@@H](CN(C)CC2CCCCC2)O3)cc1,/,/,/,.,/,.
COc1ccc(/C=C(\C#N)c2nc3ccccc3[nH]2)cc1O,/,/,/,/,/,.
CC(C)=CC(=O)N1CCCC(N2CCN(c3ccc(F)cc3)CC2)C1 (stereo not given),/,.,/,.,.,.
Cc1ccc2nc3c(cc(C(=O)NCC4CCCO4)c(=N)n3CC3CCCO3)c(=O)n2c1 (stereo not given),/,.,/,.,.,.
CCc1c(C)c2cc(Cl)c(O)c(CN(C)C)c2oc1=O,.,.,123,.,.,.
N#Cc1ccsc1NC(=O)CSc1nnc(NC2CC2)s1,/,/,/,/,/,.
Nc1ccc(OCCCc2c(N)nc(N)nc2N)cc1,.,.,.,52,.,.

# Screening data (PubChem BioAssay)
